According to PubChem BioAssay (NCATS):
Results filed as inconclusive are left out. Calls of active or inactive are those of the source. Unless noted, the call rests on the fitted dose curve; in most records, active means well fitted curve in the direction sought with a large enough effect; inconclusive means small, poorly fitted or top-dose-only effect, or another doubt; inactive means no such curve, though single readings can be large; an effect the other way counts as inactive or inconclusive.

What was measured:
[1] = qHTS to identify inhibitors of the type 1 interferon - major histocompatibility complex class I in skeletal muscle: primary screen against the NCATS Pharmaceutical Collection (AID 1347407);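 further: luminescence of HiBiT knocked into endogenous HLA-B as interferon-induced MHC class I level; on the % scale 0 is the no-effect control and ±100 the full control effect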
Outline: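 A qHTS format is used: 8-point, 1:5 compound series with 46 uM top final concentration, applied alongside 4 ng/ml IFN-beta to HLA-B*08:01-HiBiT knock-in myoblasts. Luminescence is measured after 24 h treatment.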

[2] = target: Protein phosphatase 1D (Homo sapiens) (UniProt O15297); assay: RapidFire Mass Spectrometry qHTS Assay for Modulators of WT P53-Induced Phosphatase 1 (WIP1) (AID 1347424);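 further: amount of dephosphorylated VEPPL-S-QETFS peptide product formed by WIP1; series mostly up to about 63 µM; plate controls were DMSO wells for no effect and GSK830371 inhibitor control at 10 µM for full effect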
Outline: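 10 nM WIP1 preincubated with compounds 1 hr at room temperature in pH 7.5 Tris buffer with 30 mM MgCl2, 1 mM TCEP; 2 uM VEPPL-pS-QETFS phosphopeptide for 5 min, formic acid quench; dephosphorylated product quantified by RapidFire MS against labelled standard.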

[3] = target: Protein phosphatase 1D (Homo sapiens) (UniProt O15297); assay: Rhodamine-PBP qHTS Assay for Modulators of WT P53-Induced Phosphatase 1 (WIP1) (AID 1347425); further: % of control where 0% means no effect
Outline: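 WIP1 (5 nM final) was preincubated with compound for 1 hour at room temperature. It then dephosphorylated 10 uM VEPPL-pS-QETFS peptide in Tris-HCl pH 7.5 with 30 mM MgCl2. Released Pi was detected by 10 uM Rh-PBP fluorescence (ex 525/em 598 nm) read at 1-min intervals for 11 min, as delta f1 - f0.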

[4] = Primary qHTS for inhibitors of La Crosse Virus (LACV) - induced cell death in SH-SY5Y cells (AID 1508616);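 further: top concentration of the series differs between compounds; 0% = infected DMSO wells and 100% = uninfected DMSO wells; higher means more rescue of cells from virus-induced death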
Outline: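 Luminescent ATP readout (ATPLite 1step, 5 min room temperature) measured rescue from LACV-induced death after 6 days of infection at 0.01 MOI; normalized to infected DMSO wells and uninfected DMSO wells.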

[5] = target: Calcium and integrin-binding protein 1 (Homo sapiens) (UniProt Q99828); assay: Primary qHTS for Identification of Calcium Integrin Binding Protein 1 (CIB1) Competitor (AID 1508620);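 further: GST tagged CIB1 binding a fluorescein labelled alphaIIb integrin peptide tracer; top concentration of the series differs between compounds; on the % scale 0 is the no-effect control and ±100 the full control effect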
Outline: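 Fluorescence polarization competition: GST-tagged CIB1 (1 uM final) preincubated with compound 15 min at room temperature, then FITC-labelled alphaIIb peptide (100 nM final) added. After 15 min at room temperature, polarization read at Ex 480/Em 540.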

[6] = Counterscreen qHTS for small molecule stabilizers of the endoplasmic reticulum resident proteome: GLuc-NoTag assay (AID 1508627); further: potency means the concentration at half of the fitted maximal effect;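 on activity change, negative = inhibition: SH-SY5Y cells given compound then 100 nM thapsigargin to empty ER calcium; series mostly up to about 76 µM; 0% = thapsigargin alone and -100% = DMSO vehicle control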
Outline: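 SH-SY5Y cells stably expressing constitutively secreted GLuc without SERCaMP tag, exposed to compound for 19 hr, then to 100 nM thapsigargin for 4 hr at 37C. Medium luciferase was read by coelenterazine luminescence without lysis.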

[7] = A High-Content qHTS Against Drug Library for the Identification of Small Molecules that Inhibit DYT1 Early Onset Primary Dystonia-Associated Cell Pathology (AID 1645839; calls by dose curve; further: potency means the concentration at half of the fitted maximal effect; on % pathology change, negative = correction: series mostly up to about 46 µM)
Outline: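 Flp-In T-REx 293 cells with tetracycline-inducible EGFP-delE hTOR1A (WT EGFP-hTOR1A as reference), 800 cells/well; compound added with tetracycline, 48 h at 37 C. Fixed, permeabilized cells imaged; %pathology (punctate TorsinA) primary, cell count counterscreen.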

[8] = qHTS to identify inhibitors of the type 1 interferon - major histocompatibility complex class I in skeletal muscle: primary screen against the NCATS LOPAC collection (AID 1347405);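 further: lytic HiBiT luminescence reporting HLA-B protein level; on the % scale 0 is the no-effect control and ±100 the full control effect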
Outline: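 Immortalized human C25cl48 myoblasts with HiBiT knocked into endogenous HLA-B*08:01 were stimulated with 4.0 ng/ml IFN-beta and given compounds in a 7-point, 1:4.3 titration from 46 uM final; after 24 hrs, lytic HiBiT luminescence was read.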

[9] = target: Calcium and integrin-binding protein 1 (Homo sapiens) (UniProt Q99828); assay: Validation qHTS for Identification of Calcium Integrin Binding protein 1 (CIB1) Competitor (AID 1508618); further: on the % scale 0 is the no-effect control and ±100 the full control effect
Outline: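 Fluorescence polarization with 1 uM CIB1-GST and 100 nM FITC-alphaIIb peptide in HEPES pH 7.4, NaCl, 5 mM CaCl2, Tween20. Compounds at up to 114 uM final, preincubated with protein 15 min; read after 15 min more at RT.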

[10] = Primary qHTS for small molecule stabilizers of the endoplasmic reticulum resident proteome: Secreted ER Calcium Modulated Protein (SERCaMP) assay (AID 1508630); further: on the % scale 0 is the no-effect control and ±100 the full control effect
Outline: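 GLuc-SERCaMP-expressing SH-SY5Y cells, pretreated 16 h with compound, are challenged with thapsigargin to empty ER calcium stores; after 4 h, coelenterazine is added directly to the medium and luminescence is imaged.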

[11] = qHTS to identify inhibitors of the type 1 interferon - major histocompatibility complex class I in skeletal muscle: primary screen against the NCATS Mechanism Interrogation Plate v5.0 (MIPE) Libary (AID 1347411);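 further: plate controls were vehicle for no effect and reference inhibitor for full effect; nearly all actives have a fitted effect of over 65% in size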
Outline: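 Immortalized human C25cl48 myoblasts with HiBit knocked into endogenous HLA-B*08:01 were stimulated with 4.0 ng/ml IFN-beta and exposed to compounds (11-point 1:3 titration, top 46 uM final) for 24 hrs at 37 C; HiBiT lytic luminescence measured.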

Chain of Calcium and integrin-binding protein 1 (Homo sapiens) (Q99828 whole entry, looked up): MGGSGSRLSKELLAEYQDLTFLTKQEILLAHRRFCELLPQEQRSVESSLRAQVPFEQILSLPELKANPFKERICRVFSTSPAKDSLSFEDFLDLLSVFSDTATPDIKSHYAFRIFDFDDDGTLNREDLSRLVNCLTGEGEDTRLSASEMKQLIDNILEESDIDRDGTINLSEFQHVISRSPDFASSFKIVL
Chain of Protein phosphatase 1D (Homo sapiens) (O15297 whole entry, looked up): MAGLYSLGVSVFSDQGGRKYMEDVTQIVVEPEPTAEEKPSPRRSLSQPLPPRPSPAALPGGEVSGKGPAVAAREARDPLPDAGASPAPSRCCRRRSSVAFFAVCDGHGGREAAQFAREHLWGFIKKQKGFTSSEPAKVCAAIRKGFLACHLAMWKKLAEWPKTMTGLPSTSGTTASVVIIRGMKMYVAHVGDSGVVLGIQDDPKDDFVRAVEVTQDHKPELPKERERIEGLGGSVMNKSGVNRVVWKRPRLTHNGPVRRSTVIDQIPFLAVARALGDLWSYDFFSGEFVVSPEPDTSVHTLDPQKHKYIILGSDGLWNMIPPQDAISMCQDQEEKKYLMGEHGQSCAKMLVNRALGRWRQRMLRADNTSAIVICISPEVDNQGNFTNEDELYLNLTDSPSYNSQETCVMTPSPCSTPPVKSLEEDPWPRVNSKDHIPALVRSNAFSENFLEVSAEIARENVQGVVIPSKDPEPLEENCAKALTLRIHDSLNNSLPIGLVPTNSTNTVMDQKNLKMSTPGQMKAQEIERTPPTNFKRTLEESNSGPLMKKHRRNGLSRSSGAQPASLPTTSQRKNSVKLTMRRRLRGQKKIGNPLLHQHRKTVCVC

N=C1N=C(N)c2cc3ccccc3cc21
active: Potency [6] 89.1 µM | Potency [7] 35.5 µM
inactive: Potency [1] | Potency [2] | outcome [3] | Potency [4] | Potency [5]

CC(C(=O)O)c1ccc(C(=O)c2ccccc2)s1 (stereo not given)
inactive: Potency [1] | Potency [2] | outcome [3] | Potency [4] | Potency [5] | Potency [7]

NS(=O)(=O)c1ccc(-n2nc(C(F)(F)F)cc2-c2ccc(Cl)cc2)cc1
inactive: Potency [8] | outcome [9] | Potency [5]

N=C(N)N
inactive: Potency [1] | Potency [2] | outcome [3] | Potency [4] | Potency [5] | Potency [7]

O=C(O)Cc1cccc(-c2cc(CCCCCCc3ccc(O[C@H]4O[C@H](CO)[C@@H](O)[C@H](O)[C@@H]4O)c(-c4cccc(CC(=O)O)c4)c3)ccc2O[C@H]2O[C@H](CO)[C@@H](O)[C@H](O)[C@@H]2O)c1
inactive: activity change, negative = inhibition [1] -3.38% [at 0.727 µM] | activity change, negative = inhibition [2] -6.57% [at 0.505 µM] | activity change, negative = inhibition [3] -0.323% [at 0.575 µM] | activity change [4] -19% [at 0.0343 µM] | activity change, negative = inhibition [5] -8.49% [at 1.07 µM] | activity change, negative = inhibition [10] -18.9% [at 0.478 µM] | % pathology change, negative = correction [7] -6.26% [at 0.369 µM]

CCCOC(=O)c1ccc(O)cc1
inactive: Potency [1] | Potency [2] | outcome [3] | Potency [4] | Potency [5]

O=C(Nc1ccc(C(=O)O)c(O)c1)c1ccccc1
inactive: Potency [1] | Potency [2] | outcome [3] | Potency [4] | Potency [5] | Potency [10] | Potency [7]

Cc1ccc2c(n1)Oc1ccc(C(C)C(=O)OCC(=O)N(C)C)cc1C2 (stereo not given)
inactive: Potency [1] | Potency [2] | outcome [3] | Potency [4] | Potency [5] | Potency [10] | Potency [7]

Cc1c(N)c(=O)n(-c2ccccc2)n1C
inactive: Potency [1] | Potency [2] | outcome [3] | Potency [4] | Potency [5] | Potency [10] | Potency [7]

CCCCCCOc1ccccc1C(N)=O
inactive: Potency [1] | Potency [2] | outcome [3] | Potency [4] | Potency [5] | Potency [10] | Potency [7]

C/C(=N\O)c1ccc(OCC(=O)N2CCCCC2)cc1
inactive: Potency [1] | Potency [2] | outcome [3] | Potency [4] | Potency [5] | Potency [10] | Potency [7]

COc1cc2c3cc1Oc1cc(ccc1O)C[C@@H]1c4c(cc(OC)c(O)c4Oc4ccc(cc4)C[C@@H]3N(C)CC2)CC[N+]1(C)C
inactive: Potency [1] | Potency [2] | outcome [3] | Potency [4] | Potency [5] | Potency [10] | Potency [7]

O=C(CCc1ccncc1)NNC(=O)N1Cc2ccccc2Oc2ccc(Cl)cc21
inactive: Potency [8] | outcome [9]

C[N+]1(C)[C@@H]2CC(OC(=O)[C@H](CO)c3ccccc3)C[C@H]1[C@@H]1O[C@@H]12 (stereo not given in full)
inactive: Potency [1] | Potency [11] | Potency [2] | outcome [3] | Potency [4] | Potency [5] | Potency [10] | Potency [7]

CO[C@@]1(NC(=O)Cc2cccs2)C(=O)N2C(C(=O)O)=C(COC(N)=O)CS[C@@H]21
inactive: Potency [1] | Potency [2] | outcome [3] | Potency [4] | Potency [5] | Potency [7]

CN(CCCOc1ccc(Cc2ccccc2)cc1)CCC(=O)O
inactive: Potency [8] | outcome [9] | Potency [5]

CC(C)OC(=O)c1cc(C(=O)OC(C)C)cc([N+](=O)[O-])c1
inactive: Potency [1] | Potency [2] | outcome [3] | Potency [4] | Potency [5] | Potency [6] | Potency [7]

CC(C(=O)O)c1ccc(C(=O)c2cccs2)cc1 (stereo not given)
inactive: Potency [1] | Potency [2] | outcome [3] | Potency [4] | Potency [5] | Potency [10] | Potency [7]

CCOc1ccc2nc(S(N)(=O)=O)sc2c1
inactive: Potency [1] | Potency [2] | outcome [3] | Potency [4] | Potency [5] | Potency [10] | Potency [7]

CCCCCCCC/C=C/C(=O)O
inactive: Potency [1] | Potency [2] | outcome [3] | Potency [4] | Potency [5] | Potency [10] | Potency [7]

O=C(CS)Nc1ccccc1
inactive: Potency [1] | Potency [2] | outcome [3] | Potency [4] | Potency [10]

CCCCCCCCCCCCOCCO
inactive: Potency [1] | Potency [2] | outcome [3] | Potency [4] | Potency [5] | Potency [7]

O=C(O)Cc1ccc(-c2ccccc2)cc1
inactive: Potency [1] | Potency [2] | outcome [3] | Potency [4] | Potency [5] | Potency [7]

CC(C(=O)O)c1ccc2c(c1)[nH]c1ccc(Cl)cc12 (stereo not given)
inactive: Potency [1] | Potency [4] | Potency [5] | Potency [7]

O=C(OCc1ccccc1)c1ccccc1
inactive: Potency [1] | Potency [2] | outcome [3] | Potency [4] | Potency [10] | Potency [7]

COc1cc(NC(C)CCCN)c2ncccc2c1 (stereo not given)
inactive: Potency [1] | Potency [2] | Potency [4] | Potency [5]
active: Potency [6] 44.7 µM

Nc1ccc([N+](=O)[O-])cc1O
inactive: Potency [1] | Potency [2] | outcome [3] | Potency [5]

Nc1ccc(C(=O)O)c(O)c1
inactive: Potency [1] | Potency [2] | outcome [3] | Potency [4] | Potency [5] | Potency [7]

CCCCCCCCCCCCCCCCCC(=O)O
inactive: Potency [1] | Potency [2] | outcome [3] | Potency [4] | Potency [7]
